Only some compounds are listed: those with a hit (about 1.6% of all), similar ones and a draw of the others.
OPRM1-OPRD1 inv = inverse agonists of human mu-delta opioid receptor heterodimerization; P35372+P41143; cell-based MOR-DOR heterodimer luminescence, inverse agonism; inhibition, % at 9.3 µM; 0.21% of 340,000 active; AID 504357; in the data active means inhibition above about 22%, passing the limit was not always enough;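 further: 0% = cells with DMSO and 100% = wells without cells with DMSO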
HTR5A ag ctr = HTR5A agonism, opioid heterodimer counter-screen | 0.61% of 340,000 active | activation, % at 9.3 µM | P47898 | AID 504692 | HTR5A agonist assay, luminescence, cell-based; in the data active means activation mostly above about 9.5%, no sharp cut-off; inactive means mostly below about 7.6%;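 further: 0% = cells with vehicle only and 100% = reference agonist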
HTR5A inv ctr = HTR5A inverse agonism, opioid heterodimer counter-screen; inhibition, % at 9.3 µM; 0.083% of 340,000 active; AID 504634; HTR5A cell line, luminescence; P47898; in the data active means inhibition mostly above about 23%, no sharp cut-off; inactive means mostly below about 18%;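 further: 0% = cells with DMSO and 100% = no-cell wells with DMSO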
MOR-DOR ag = agonists of human mu-delta opioid receptor heterodimerization; P35372+P41143; cells, OPRM1-OPRD1 heterodimerization, luminescence; activation, % at 9.3 µM; 0.3% of 340,000 active; AID 504326; in the data active means activation above about 18%;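 further: 0% = vehicle-treated cells and 100% = reference agonist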
m5-HT2A agonist = activates the mouse 5-HT2A serotonin receptor; AID 624169; activation, % at 7.6 µM; CHO-K1 mHTR2A beta-arrestin complementation, luminescence; percent of 30 µM serotonin response; 0.66% of 360,000 active; P35363;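 active means activation above a run cutoff, the mean activation of all tested compounds plus 3 SD, cut at about 14% in these data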;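 further: 0% = plate median of compound wells and 100% = 30 µM serotonin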
Target sequence (P35363 whole entry, looked up): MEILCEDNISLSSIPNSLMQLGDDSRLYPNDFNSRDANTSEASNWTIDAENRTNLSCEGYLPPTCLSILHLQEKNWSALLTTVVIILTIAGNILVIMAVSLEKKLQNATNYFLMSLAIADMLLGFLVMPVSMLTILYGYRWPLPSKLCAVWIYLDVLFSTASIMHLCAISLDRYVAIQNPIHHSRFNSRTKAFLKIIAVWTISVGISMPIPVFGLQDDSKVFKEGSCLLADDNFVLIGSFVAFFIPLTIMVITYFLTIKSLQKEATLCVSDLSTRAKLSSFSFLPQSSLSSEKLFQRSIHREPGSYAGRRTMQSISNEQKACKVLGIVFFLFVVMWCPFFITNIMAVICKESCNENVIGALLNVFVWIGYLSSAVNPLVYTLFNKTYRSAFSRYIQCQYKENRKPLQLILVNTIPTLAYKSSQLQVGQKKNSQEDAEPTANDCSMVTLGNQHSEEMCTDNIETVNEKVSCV
MOR ag counter = counter-screen for mouse HTR2A agonists: human mu opioid receptor agonists; AID 624380; shares compounds with m5-HT2A agonist; activation, % at 9.3 µM; U2OS OPRM1 beta-arrestin PathHunter, luminescence; DMSO 0%, DAMGO 9.3 µM 100%; 5.3% of 2,300 active;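 active means mean activation above the mean of DMSO-only wells plus 3 SD, cut at about 0.5% in these data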
HTR2A ag conf = confirmation of mouse HTR2A serotonin receptor agonists; CHO-K1 PathHunter beta-arrestin recruitment, luminescence; DMSO 0%, 30 µM serotonin 100%; activation, % at 7.6 µM; AID 624381; shares compounds with m5-HT2A agonist; 19% of 2,300 active;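 active means mean activation across triplicates above the hit threshold derived in the original primary screen, cut at about 15% in these data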
* hit, by the source's call; . = not tested or not shown.

SMILES	OPRM1-OPRD1 inv	HTR5A ag ctr	HTR5A inv ctr	MOR-DOR ag	m5-HT2A agonist	MOR ag counter	HTR2A ag conf
c1ccc(Nc2nc(N3CCCCC3)nc(N3CCNCC3)n2)cc1	-17	3	16	3	55*	-1	31*
COc1ccc(CCNC(=O)C(=O)NCC2CCCN2S(=O)(=O)c2ccccc2)cc1 (stereo not drawn)	4	5	-13	-1	16*	0	0
Clc1ccc(/C=N/NC2=Nc3cccc4cccc2c34)cc1	-50	11	-30	8	15*	0	2
CCN(CC)C(=O)c1c(-c2ccccc2)oc2ccc(O)cc12	15	0	1	-3	-3	.	.
CC(CCc1ccccc1)NC(=O)COC(=O)c1ccccc1O (stereo not drawn)	10	3	-7	-2	0	.	.
CCOC(=O)C1=C(c2ccccc2)NC(=O)NC1c1ccc(O)c(OCC)c1 (stereo not drawn)	-3	-1	20	1	3	.	.
Oc1ccc(F)c(CN2CCN(c3ncc(Cc4ccccc4)cn3)CC2)c1	.	.	.	.	-6	.	.
O=C(OCC1COC(c2ccccc2)(c2ccccc2)O1)c1ccccc1 (stereo not drawn)	-23	-1	3	5	-2	.	.
Cn1c(=O)c2[nH]c(=O)[nH]c2n(C)c1=O	9	-1	18	-2	0	.	.
CCC(CC)C(=O)NCCc1cc2ccc(C)cc2[nH]c1=O	15	-1	2	-3	21*	0	-5
Nc1nc(CN2CCN(Cc3ccccc3)CC2)nc(Nc2ccccc2)n1	-9	3	6	2	-6	.	.
Cc1cc(OCC(=O)NC2CCN(Cc3ccccc3)CC2)c2c(C)c(C)c(=O)oc2c1	2	6	-34	0	-1	.	.
O=C(CN1C(=O)NC(Cc2ccccc2)C1=O)Nc1ccccc1OC(F)F (stereo not drawn)	2	3	-7	0	18*	0	0
CCOC(=O)C1CCN(C(=O)Nc2ccccc2Cl)CC1	13	2	-15	-2	15*	-1	-1
C[n+]1c(/C=C/c2ccc(O)cc2)ccc2ccccc21	7	0	-2	-2	2	.	.
CN1CCN(c2ncnc3c2ncn3[C@H]2CN(Cc3ccncc3)C[C@@H](CO)O2)CC1	.	.	.	.	15*	.	-6
COc1ccc(-n2c(=S)[nH]c3cc(C(=O)NCc4ccco4)ccc3c2=O)cc1OC	24	2	16	-6	-3	.	.
CCOc1ccc(-c2nnc3ccc(SCC(=O)Nc4nc5ccc(C)cc5s4)nn23)cc1	-2	0	-4	0	17*	0	-2
COc1ccc(OCCCC(=O)N2CCN(S(=O)(=O)c3cccc(F)c3)CC2)cc1	-6	4	-13	1	-4	.	.
Cc1cc(C)c(O)c(-c2n[nH]c3c2C(c2cccc(O)c2)N(Cc2ccco2)C3=O)c1 (stereo not drawn)	-84	5	10	16	99*	0	57*
Cc1nc(SCC(=O)c2ccc(F)c(F)c2)[nH]c(=O)c1Oc1ccc(Cl)cc1	5	-1	4	-1	4	.	.
COc1ccc(S(=O)(=O)Nc2cccc(-c3ccc(N4CCCCCC4)nn3)c2)c(OC)c1	-2	5	-20	0	-6	.	.
CC(=O)NCCn1c(SCC#N)nc2ccccc2c1=O	18	-2	-24	-4	15*	0	-2
FC(F)(F)Oc1ccc(Nc2nc(N3CCOCC3)nc(N3CCOCC3)n2)cc1	-9	4	-26	2	15*	0	-4
N#Cc1c(NC(=O)c2ccccc2)sc2c1CCCCC2	-19	6	-21	3	-2	.	.
SMILES	OPRM1-OPRD1 inv	HTR5A ag ctr	HTR5A inv ctr	MOR-DOR ag	m5-HT2A agonist	MOR ag counter	HTR2A ag conf
CCOc1cc(N2CCOCC2)c(OCC)cc1NC(=O)CN1C(=O)NC(CC)(c2ccc(F)cc2)C1=O (stereo not drawn)	-5	13	-35	1	15*	-1	1
CC(C)CNC(=O)CC(=O)N/N=C/c1ccc(F)cc1	12	1	-11	-2	-1	.	.
Cc1cnc(NC(=O)c2cncc(Br)c2)s1	14	-2	5	-3	-2	.	.
O=C(Nc1ccc2c(c1)OCO2)c1c[nH]c(=O)n(-c2ccc(F)cc2)c1=O	5	-1	9	-1	15*	0	-5
COc1ccccc1N1CCN(C(=O)CN(C)S(=O)(=O)c2cc(C)ccc2OC)CC1	1	-4	9	0	-3	.	.
Nc1nc(CN2CCN(c3ccccn3)CC2)nc(Nc2ccc(Cl)cc2)n1	-3	6	9	0	15*	0	73*
c1ccc(N2CCN(Cc3ccsc3)CC2)nc1	18	14	-40	-4	35*	-1	102*
O=C(NC1CCCCC1)C(C1CC1)n1c(=O)c(-c2ccco2)nc2ccccc21 (stereo not drawn)	.	.	.	.	16*	-1	-3
COc1ccc2oc(C(=O)N3CCN(C(=O)c4ccco4)CC3)c(C)c2c1	4	-2	5	-1	14*	-1	-2
Cc1ccc(C)c(N2N=C(C(=O)Nc3cccnc3)CCC2=O)c1	7	0	-1	-2	15*	-1	-2
O=C(O)CSc1cnc2ccccc2n1	-16	-8	2	3	18*	-1	-3
Cc1csc2c(N3CCN(C(=O)NC(C)(C)C)CC3)ncnc12	-13	8	-42	3	41*	-1	-2
O=[N+]([O-])c1cc2ncccc2c2ncccc12	.	.	.	.	15*	0	-4
O=S(=O)(c1ccc2nnn(O)c2c1)N1CCCCC1	-5	2	-6	1	20*	-1	-5
Clc1ccc(-c2nc(C3CCCCC3)no2)cc1	3	1	4	-1	1	.	.
COC(=O)C1=C(CS(=O)(=O)c2ccc(C)cc2)NC(=O)NC1c1ccc(OC)c(OC)c1 (stereo not drawn)	8	-2	5	-1	8	.	.
COCCCNC(=S)NNC(=O)Cn1nc(C)c(Br)c1C	16	0	0	-3	0	.	.
CCOC(=O)c1c(S(=O)(=O)NCC(=O)N2CCN(c3ccc(OC)cc3)CC2)c(C)n(C)c1C	7	-2	7	-1	3	.	.
Cc1ccc(S(=O)(=O)NCC(=O)N2CCCCC2)cc1	2	-2	6	0	14*	-1	-3
NC(=O)c1cc([N+](=O)[O-])ccc1NCc1cccnc1	-4	2	-4	1	2	.	.
